Assay results: the supplement of paper PMC11624193, “Coupling cellular drug-target engagement to downstream pharmacology with CeTEAM” (Nature Communications, 2024)
Counter-ions that a name gives are not always drawn.

What follows are molecules tested against PARP1 L713F-nLuc biosensor (HCT116) (UniProt P09874) (assay: PARP1 L713F-nLuc/akaLuc ratio relative to DMSO control (biosensor stabilization) (fold change); higher = more PARP1 biosensor stabilization (target engagement / stabilizer), active = hit call of the paper). Conditions: stock concentration (mM; final µM = stock mM x 1): 10; 24 h;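 active = log2 fold change beyond 2 SD from the library mean after excluding viability outliers; inactive = within 2 SD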.
Chain of PARP1 L713F-nLuc biosensor (HCT116) (P09874 whole entry L713F, looked up): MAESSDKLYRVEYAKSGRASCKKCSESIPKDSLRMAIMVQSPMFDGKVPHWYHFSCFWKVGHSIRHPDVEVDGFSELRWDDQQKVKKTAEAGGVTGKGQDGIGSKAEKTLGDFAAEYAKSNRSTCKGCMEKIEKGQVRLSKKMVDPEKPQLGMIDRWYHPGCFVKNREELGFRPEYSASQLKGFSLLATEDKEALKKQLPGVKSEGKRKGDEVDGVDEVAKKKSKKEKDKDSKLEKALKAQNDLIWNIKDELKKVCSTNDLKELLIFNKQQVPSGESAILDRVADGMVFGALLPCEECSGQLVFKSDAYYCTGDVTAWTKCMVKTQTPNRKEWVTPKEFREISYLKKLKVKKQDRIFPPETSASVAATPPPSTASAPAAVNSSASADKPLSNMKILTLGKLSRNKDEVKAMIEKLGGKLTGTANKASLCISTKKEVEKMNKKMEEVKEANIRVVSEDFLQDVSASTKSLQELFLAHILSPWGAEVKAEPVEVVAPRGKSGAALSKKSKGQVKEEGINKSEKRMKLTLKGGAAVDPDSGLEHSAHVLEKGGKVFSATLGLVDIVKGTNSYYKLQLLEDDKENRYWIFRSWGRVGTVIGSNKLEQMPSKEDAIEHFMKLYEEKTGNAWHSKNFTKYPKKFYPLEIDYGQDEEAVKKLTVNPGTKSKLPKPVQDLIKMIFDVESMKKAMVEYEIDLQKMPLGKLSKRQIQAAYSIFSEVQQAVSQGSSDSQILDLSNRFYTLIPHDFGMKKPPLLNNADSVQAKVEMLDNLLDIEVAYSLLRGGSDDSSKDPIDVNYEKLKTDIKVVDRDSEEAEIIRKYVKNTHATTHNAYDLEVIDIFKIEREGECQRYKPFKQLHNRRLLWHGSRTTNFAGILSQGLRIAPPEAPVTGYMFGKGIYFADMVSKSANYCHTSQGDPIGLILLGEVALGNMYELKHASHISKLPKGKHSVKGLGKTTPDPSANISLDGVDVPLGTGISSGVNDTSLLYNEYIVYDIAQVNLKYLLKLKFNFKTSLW

SMILES	PARP1 L713F-nLuc/akaLuc ratio
NNc1nncc2ccccc12 [Hydralazine (hydrochloride)]	0.617 (inactive)
Cc1cc(Nc2cc(N3CCN(C)CC3)nc(Sc3ccc(NC(=O)C4CC4)cc3)n2)n[nH]1 [Tozasertib (VX-680, MK-0457)]	0.821 (inactive)
Cn1cc(Nc2nccc(N3C[C@H]4CC[C@@H](C3)N4C(=O)[C@@H]3CC3(F)F)n2)cn1 [Brepocitinib (P-Tosylate)]	0.619 (inactive)
Cc1cc(-c2ncc(CC(=O)Nc3ccc(-c4cnccn4)cn3)cc2C)ccn1	1.03 (inactive)
O=C(Nc1ccc(O)c(C(=O)O)c1)c1cccc(NC(=O)c2ccco2)c1	1.19 (inactive)
CCN(CCCOc1ccc2c(Nc3cc(CC(=O)Nc4cccc(F)c4)[nH]n3)ncnc2c1)CCOP(=O)(O)O [Barasertib]	1.15 (inactive)
CNCc1ccc(-c2[nH]c3cc(F)cc4c3c2CCNC4=O)cc1 [Rucaparib (Camsylate)]	6.55 (active)
Cc1ccc(NC(=O)c2ccc(CN3CC[C@H](N(C)C)C3)c(C(F)(F)F)c2)cc1Nc1nccc(-c2cncnc2)n1 [Bafetinib (INNO-406)]	0.726 (inactive)
Cc1cnc(Nc2ccc(OCCN3CCCC3)cc2)nc1Nc1cccc(S(=O)(=O)NC(C)(C)C)c1 [Fedratinib (hydrochloride hydrate)]	0.551 (inactive)
O=c1[nH]c(CSC2CCC(O)CC2)nc2cc(OCC3CC3)cc(F)c12 (stereo unspecified)	1.21 (inactive)
CO[C@@H](C(=O)N1Cc2[nH]nc(NC(=O)c3ccc(N4CCN(C)CC4)cc3)c2C1)c1ccccc1	0.781 (inactive)
